# Measurements from the supplement of paper PMC8728848.
# This excerpt belongs to a sample that is enriched for the strongest signals.
# B1: PX15618B-bfa-464-25-464 (Bacteroides fragilis) (protein)
# chain: DQEPPLYVNENDIFTSPTRIEATLNGLYAAIKNTGTKSLMGGKSYLVFDNRGDDVINISNNLVTLFNTYNMNVGITDAENADTWTYAYLAINKVNTFLQSLEGAREVAGENYDRYVQEAKFVRALAYYYLNNLYPTPYSVNPDAKSVPLRLTAEAGTENNNMPRSTVKQIYEHILSDLENISALDTEVNTYTGVTHATQAAANMLKMRVYMAMNEWDKAITAGELVTGYSLPEDVTLIYKAPYFSQESIFSLPMADTNIPNTQQSLAEYYYDGKIMLIDTKSGIMSKPDYSLATDKRIIAFKGEKDLLMKFTDAKTKLQWVPIFRYAETLLDLAECYANKAGGEATAKSLLKQVRGRSVDAATDPLNIDNLSGDALKEAIYNEKRLEFIGEGIRGIDIMRRGEHFIKVGENETINVGPSDEKYTWPIPQVELLLNKDINK
# Legend:
# Test in all cases: glycan array binding signal (z-score within array); higher = stronger binding
# Conditions in all cases: glycan notation: IUPAC condensed, linker removed
# Fuc(a1-2)Gal(b1-3)GalNAc = target: Fuc(a1-2)Gal(b1-3)GalNAc
# In short: (§1)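 Glycan array binding is given as a within-array Z-score, which can be read as non-binding when negative. The arrays, 3228 of them, came from the Consortium for Functional Glycomics database and were retained only where the protein sequence was available. Z-scores were averaged across arrays of the same protein sequence at different concentrations or buffers and across linkers.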
# [1] = target: Fuc(a1-2)Gal(b1-3)GlcNAc(b1-3)[Fuc(a1-2)Gal(b1-3)GlcNAc(b1-6)]GalNAc
# In short: as §1
# [2] = target: Fuc(a1-2)Gal(b1-3)[Fuc(a1-4)]GlcNAc(b1-3)[Fuc(a1-3)[Gal(b1-4)]GlcNAc(b1-6)]Gal(b1-4)Glc
# In short: as §1
# [3] = target: Fuc(a1-2)Gal(b1-4)GlcNAc(b1-2)Man(a1-3)[Fuc(a1-2)Gal(b1-4)GlcNAc(b1-2)Man(a1-6)]Man(b1-4)GlcNAc(b1-4)GlcNAc
# In short: as §1
# [4] = target: Fuc(a1-2)Gal(b1-4)GlcNAc(b1-3)Gal(b1-4)GlcNAc(b1-3)Gal(b1-4)GlcNAc
# In short: as §1
# [5] = target: Fuc(a1-2)Gal(b1-4)[Fuc(a1-3)]GlcNAc(b1-2)[Fuc(a1-2)Gal(b1-4)[Fuc(a1-3)]GlcNAc(b1-4)]Man(a1-3)[Fuc(a1-2)Gal(b1-4)[Fuc(a1-3)]GlcNAc(b1-2)Man(a1-6)]Man(b1-4)GlcNAc(b1-4)GlcNAc
# In short: as §1
# [6] = target: Fuc(a1-2)[Gal(a1-3)]Gal(b1-4)GlcNAc(b1-2)Man(a1-3)[Fuc(a1-2)[Gal(a1-3)]Gal(b1-4)GlcNAc(b1-2)Man(a1-6)]Man(b1-4)GlcNAc(b1-4)GlcNAc
# In short: as §1
# [7] = target: Fuc(a1-2)[Gal(a1-3)]Gal(b1-4)GlcNAc(b1-2)Man(a1-3)[Fuc(a1-2)[Gal(a1-3)]Gal(b1-4)GlcNAc(b1-2)Man(a1-6)]Man(b1-4)GlcNAc(b1-4)[Fuc(a1-6)]GlcNAc
# In short: as §1
# [8] = target: Fuc(a1-2)[GalNAc(a1-3)]Gal(b1-3)GlcNAc
# In short: as §1
# [9] = target: Fuc(a1-2)[GalNAc(a1-3)]Gal(b1-3)GlcNAc(b1-2)Man(a1-3)[Fuc(a1-2)[GalNAc(a1-3)]Gal(b1-3)GlcNAc(b1-2)Man(a1-6)]Man(b1-4)GlcNAc(b1-4)GlcNAc
# In short: as §1
# [10] = target: Fuc(a1-2)[GalNAc(a1-3)]Gal(b1-3)GlcNAc(b1-2)Man(a1-3)[Fuc(a1-2)[GalNAc(a1-3)]Gal(b1-3)GlcNAc(b1-2)Man(a1-6)]Man(b1-4)GlcNAc(b1-4)[Fuc(a1-6)]GlcNAc
# In short: as §1
# [11] = target: Fuc(a1-2)[GalNAc(a1-3)]Gal(b1-4)[Fuc(a1-3)]GlcNAc(b1-3)GalNAc
# In short: as §1
# [12] = target: Fuc(a1-3)[GalNAc(b1-4)]GlcNAc
# In short: as §1
# Gal(a1-3)Gal = target: Gal(a1-3)Gal
# In short: as §1
# Gal(a1-4)Gal(b1-4)Glc = target: Gal(a1-4)Gal(b1-4)Glc
# In short: as §1
# [13] = target: Gal(a1-4)Gal(b1-4)GlcNAc(b1-2)Man(a1-3)[Gal(a1-4)Gal(b1-4)GlcNAc(b1-2)Man(a1-6)]Man(b1-4)GlcNAc(b1-4)GlcNAc
# In short: as §1
# Gal(b1-3)Gal = target: Gal(b1-3)Gal
# In short: as §1
# Gal(b1-3)GlcNAc = target: Gal(b1-3)GlcNAc
# In short: as §1
# [14] = target: Gal(b1-3)GlcNAc(b1-3)Gal(b1-4)GlcNAc(b1-2)Man(a1-3)[Gal(b1-3)GlcNAc(b1-3)Gal(b1-4)GlcNAc(b1-2)Man(a1-6)]Man(b1-4)GlcNAc(b1-4)GlcNAc
# In short: as §1
# [15] = target: Gal(b1-3)[Fuc(a1-4)]GlcNAc(b1-2)Man(a1-3)[Gal(b1-3)[Fuc(a1-4)]GlcNAc(b1-2)Man(a1-6)]Man(b1-4)GlcNAc(b1-4)[Fuc(a1-6)]GlcNAc
# In short: as §1
# [16] = target: Gal(b1-3)[Neu5Ac(b2-6)]GalNAc
# In short: as §1
# [17] = target: Gal(b1-4)GlcNAc(b1-2)Man(a1-6)[Man(a1-3)]Man(b1-4)GlcNAc(b1-4)GlcNAc
# In short: as §1
# [18] = target: Gal(b1-4)GlcNAc(b1-2)[Gal(b1-4)GlcNAc(b1-4)]Man(a1-3)[Gal(b1-4)GlcNAc(b1-2)Man(a1-6)]Man(b1-4)GlcNAc(b1-4)GlcNAc
# In short: as §1
# [19] = target: Gal(b1-4)GlcNAc(b1-2)[Gal(b1-4)GlcNAc(b1-6)]Man(a1-6)[Gal(b1-4)GlcNAc(b1-2)Man(a1-3)]Man(b1-4)GlcNAc(b1-4)GlcNAc
# In short: as §1
# [20] = target: Gal(b1-4)GlcNAc(b1-3)Gal(b1-3)GalNAc
# In short: as §1
# [21] = target: Gal(b1-4)GlcNAc(b1-3)Gal(b1-4)GlcNAc(b1-3)Gal(b1-4)GlcNAc(b1-3)Gal(b1-4)GlcNAc(b1-3)Gal(b1-4)GlcNAc(b1-2)[Gal(b1-4)GlcNAc(b1-3)Gal(b1-4)GlcNAc(b1-3)Gal(b1-4)GlcNAc(b1-3)Gal(b1-4)GlcNAc(b1-3)Gal(b1-4)GlcNAc(b1-6)]Man(a1-6)[Gal(b1-4)GlcNAc(b1-3)Gal(b1-4)GlcNAc(b1-3)Gal(b1-4)GlcNAc(b1-3)Gal(b1-4)GlcNAc(b1-3)Gal(b1-4)GlcNAc(b1-2)Man(a1-3)]Man(b1-4)GlcNAc(b1-4)[Fuc(a1-6)]GlcNAc
# In short: as §1
# [22] = target: Gal(b1-4)GlcNAc(b1-6)Gal(b1-4)GlcNAc
# In short: as §1
# Gal(b1-4)GlcNAc6P = target: Gal(b1-4)GlcNAc6P
# In short: as §1
# Gal3S(b1-4)GlcNAc = target: Gal3S(b1-4)GlcNAc
# In short: as §1
# Gal4S6S(b1-4)GlcNAc = target: Gal4S6S(b1-4)GlcNAc
# In short: as §1
binder,measurement,setting,value
B1,glycan array binding signal (z-score),Fuc(a1-2)Gal(b1-3)GalNAc,-0.355
same,glycan array binding signal (z-score),[1],1.41
same,glycan array binding signal (z-score),[2],-0.516
same,glycan array binding signal (z-score),[3],8.2
same,glycan array binding signal (z-score),[4],0.251
same,glycan array binding signal (z-score),[5],4.25
same,glycan array binding signal (z-score),[6],1.41
same,glycan array binding signal (z-score),[7],-0.101
same,glycan array binding signal (z-score),[8],-0.308
same,glycan array binding signal (z-score),[9],0.241
same,glycan array binding signal (z-score),[10],0.028
same,glycan array binding signal (z-score),[11],0.311
same,glycan array binding signal (z-score),[12],1.31
same,glycan array binding signal (z-score),Gal(a1-3)Gal,0.348
same,glycan array binding signal (z-score),Gal(a1-4)Gal(b1-4)Glc,0.822
same,glycan array binding signal (z-score),[13],-0.514
same,glycan array binding signal (z-score),Gal(b1-3)Gal,0.33
same,glycan array binding signal (z-score),Gal(b1-3)GlcNAc,1.37
same,glycan array binding signal (z-score),[14],-0.678
same,glycan array binding signal (z-score),[15],0.153
same,glycan array binding signal (z-score),[16],-0.017
same,glycan array binding signal (z-score),[17],0.248
same,glycan array binding signal (z-score),[18],0.511
same,glycan array binding signal (z-score),[19],2.66
same,glycan array binding signal (z-score),[20],-0.13
same,glycan array binding signal (z-score),[21],19.3
same,glycan array binding signal (z-score),[22],0.086
same,glycan array binding signal (z-score),Gal(b1-4)GlcNAc6P,-0.626
same,glycan array binding signal (z-score),Gal3S(b1-4)GlcNAc,-0.305
same,glycan array binding signal (z-score),Gal4S6S(b1-4)GlcNAc,-0.852
